In PubChem BioAssay AID1159580 (chemical genetic matrix, 2015):
Out of some 5,500 compounds screened, about 2,000 (36%) were called active. Inconclusive results (about 18%) are left out. Rule as the data show it: active = normalized growth mostly below about 0.91 (no sharp cut-off); inconclusive = no clear call, values can overlap the other calls; inactive = mostly above about 0.92. The list shows a part of the results.

Test: chemical genetic growth profiling, strain panel (AID 1159580);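 also: tested at 20 µM; growth read once vehicle control cultures reached saturation at 30 °C; 1 = growth at the plate median or of vehicle wells; lower values mean less growth of the strain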
Conditions: S. cerevisiae deletion strains, growth OD
[1] = locus YHR030C, strain SLT2, active compounds read low
[2] = locus YHR079C, strain IRE1, active compounds read low
[3] = locus YJL095W, strain BCK1, active compounds read low
[4] = locus YJR066W, strain TOR1, active compounds read low
[5] = locus YLR113W, strain HOG1, active compounds read low
[6] = locus YNL183C, strain NPR1, active compounds read low
[7] = locus YOR231W, strain MKK1, active compounds read low
[8] = locus YPL256C, strain CLN2, active compounds read low

Measured: normalized growth

CCN(CC)CCNC(C(=O)OCCC(C)C)c1ccccc1 (stereo not drawn)
inactive: [1] 0.984 | [2] 0.986 | [3] 0.979 | [4] 0.913 | [5] 1.03 | [6] 0.916 | [7] 0.978 | [8] 0.964

Nc1ccc([As](=O)(O)O)cc1
inactive: locus YAL021C, strain ccr4, active compounds read low 1 | locus YAL026C, strain drs2, active compounds read low 1.02 | locus YAL030W, strain snc1, active compounds read low 1 | locus YBL061C, strain skt5, active compounds read low 1.01 | locus YBR009C, strain hhf1, active compounds read low 1.02 | locus YBR023C, strain chs3, active compounds read low 1.02 | locus YBR171W, strain sec66, active compounds read low 0.997 | locus YBR231C, strain swc5, active compounds read low 1.01 | locus YBR279W, strain paf1, active compounds read low 1 | locus YCL011C, strain gbp2, active compounds read low 1 | locus YCL016C, strain dcc1, active compounds read low 1.01 | locus YCL061C, strain MRC1, active compounds read low 1 | locus YCL069W, strain vba3, active compounds read low 1.01 | locus YCR088W, strain abp1, active compounds read low 1.01 | locus YDL005C, strain med2, active compounds read low 0.996 | locus YDL040C, strain nat1, active compounds read low 1.01 | locus YDR001C, strain nth1, active compounds read low 0.992 | locus YDR069C, strain doa4, active compounds read low 1.01 | locus YDR137W, strain rgp1, active compounds read low 0.994 | locus YDR159W, strain sac3, active compounds read low 1.02 | locus YDR195W, strain ref2 0.993 | locus YDR297W, strain sur2, active compounds read low 0.999 | locus YDR334W, strain swr1, active compounds read low 1.01 | locus YDR335W, strain msn5, active compounds read low 0.995 | locus YDR392W, strain spt3, active compounds read low 1.01 | locus YEL003W, strain gim4, active compounds read low 0.996 | locus YEL037C, strain rad23, active compounds read low 0.997 | locus YEL061C, strain CIN8 (second series), active compounds read low 0.997 | locus YER015W, strain faa2, active compounds read low 0.999 | locus YER016W, strain bim1, active compounds read low 1 | locus YER111C, strain swi4, active compounds read low 1 | locus YER155C, strain BEM2 (second series), active compounds read low 1.03 | locus YFR010W, strain ubp6, active compounds read low 1 | locus YGL167C, strain pmr1, active compounds read low 0.997 | locus YGL173C, strain kem1, active compounds read low 1.01 | locus YGL227W, strain vid30, active compounds read low 0.998 | locus YGL240W, strain doc1, active compounds read low 1.01 | locus YGL253W, strain hxk2, active compounds read low 1 | locus YHR013C, strain ard1, active compounds read low 1.03 | locus YHR027C, strain rpn1, active compounds read low 1 | [1] 1 | [2] 0.984 | locus YHR142W, strain chs7, active compounds read low 1.02 | locus YJL092W, strain hpr5, active compounds read low 1.01 | locus YJL095W, strain BCK1 (second series), active compounds read low 1 | [3] 0.971 | locus YJL115W, strain asf1, active compounds read low 1.01 | locus YJL129C, strain trk1, active compounds read low 1 | locus YJL154C, strain vps35, active compounds read low 1 | locus YJL164C, strain tpk1, active compounds read low 1.01 | locus YJL166W, strain qcr8, active compounds read low 0.998 | locus YJL187C, strain SWE1, active compounds read low 1 | [4] 0.966 | locus YKL160W, strain elf1, active compounds read low 1 | locus YKR026C, strain gcn3, active compounds read low 0.997 | locus YKR091W, strain srl3, active compounds read low 1.01 | locus YLL001W, strain dnm1, active compounds read low 1.01 | locus YLL026W, active compounds read low 1.01 | locus YLL041C, strain sdh2, active compounds read low 1.01 | locus YLR027C, strain aat2, active compounds read low 1 | [5] 0.965 | locus YLR221C, strain rsa3, active compounds read low 1.01 | locus YLR258W, strain gsy2, active compounds read low 1.01 | locus YLR262C, strain YPT6 (second series), active compounds read low 1 | locus YLR320W, strain mms22, active compounds read low 0.999 | locus YLR342W, strain FKS1, active compounds read low 1.01 | locus YLR357W, strain rsc2, active compounds read low 1.01 | locus YLR370C, strain arc18, active compounds read low 1 | locus YLR384C, strain iki3, active compounds read low 1 | locus YML120C, strain ndi1, active compounds read low 0.997 | locus YMR058W, strain fet3, active compounds read low 1 | locus YMR125W, strain sto1, active compounds read low 1 | locus YMR129W, active compounds read low 1 | locus YMR205C, strain PFK2, active compounds read low 1.04 | locus YMR231W, strain pep5, active compounds read low 1 | locus YNL071W, strain lat1, active compounds read low 1 | [6] 0.968 | locus YNL209W, strain ssb2, active compounds read low 0.999 | locus YNL248C, strain rpa49, active compounds read low 0.992 | locus YNL322C, strain KRE1 (second series), active compounds read low 1.01 | locus YNR049C, strain mso1, active compounds read low 1 | locus YOR001W, strain rrp6, active compounds read low 1 | locus YOR070C, strain gyp1, active compounds read low 1.01 | locus YOR080W, strain dia2, active compounds read low 1.01 | locus YOR083W, strain WHI5, active compounds read low 1 | locus YOR106W, strain vam3, active compounds read low 1.03 | [7] 1.01 | locus YOR265W, strain rbl2, active compounds read low 0.996 | locus YOR270C, strain vph1, active compounds read low 1.06 | locus YOR290C, strain snf2, active compounds read low 1 | locus YPL051W, strain arl3, active compounds read low 1.01 | locus YPL078C, strain atp4, active compounds read low 0.996 | locus YPL106C, strain sse1, active compounds read low 0.996 | locus YPL240C, strain hsp82, active compounds read low 1 | [8] 1.02
